In the supplement of paper PMC6555819:

Tested on: VDR:RXRa (NR concentration 270 nM, RXRa partner concentration 90 nM)
Experiment: PBM binding z-score (relative to random genomic background probes); higher = stronger binding; sequences stand for … in GC…GCGATTGACAGCGTAGAATGAAGG
Procedure: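 Protein-binding microarray (Agilent 4x180K custom design, double-stranded 60-nt probes: 5' GC cap, 34-nt variable region, 24-nt constant primer region; full probe sequence given). Purified or IVT nuclear receptor:RXRα heterodimers (3:1 NR:RXRα, mostly 270:90 nM) or homodimers were incubated for 1 h in PBS with 2% milk and no ligand, then detected with Alexa488 antibodies. Fluorescence from o1-orientation probes (~5 replicates averaged) was converted to z-scores against 500 random hg19 background probes. Variable regions are seed direct-repeat (DR0–DR5) sites, all their single-nucleotide variants and half-site ablations.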

**Q.** For AGAACGAGGGCACGCTGAGTTGGTAGCAGAGTAG, which PBM binding z-score is on record?
**A.** Its PBM binding z-score is 1.34.

**Q.** Which PBM binding z-score does the source give for TAGCCTCGGTCAGATCGGGCCAGTATACGCTATA here?
**A.** The PBM binding z-score was -0.637.

**Q.** AATGCAGGGTCACTAGGCCAGAGTAGGTACGAAT was tested. Which PBM binding z-score did it give?
**A.** Its PBM binding z-score is 4.04.

**Q.** How did the PBM binding z-score turn out when ATCGATAGGTCGACGAGGTGAGTATACACCGTTT was run?
**A.** The PBM binding z-score was 2.96.

**Q.** Which PBM binding z-score does the source give for TAAGACAGGTGAAGGTAACTCAGGTACGCAGTCG here?
**A.** Its PBM binding z-score is 0.46.

**Q.** TCTTGTAGATCAATAGAGCTTAAGAAAGTGCGCT was tested. Which PBM binding z-score did it give?
**A.** The PBM binding z-score was -0.108.

**Q.** How did the PBM binding z-score turn out when TCTATTAGTCGAAGGGCAACCGACGAGTCCGTTT was run?
**A.** Its PBM binding z-score is 0.789.

**Q.** How did the PBM binding z-score turn out when TTACCCAGGTGAGCTGAGGTCGTTGATCCAACTC was run?
**A.** The PBM binding z-score was 2.93.

**Q.** With CCTATTAGTTGACCATAGGGGCAACCGAAGCTCG as the sequence, how does the PBM binding z-score read?
**A.** Its PBM binding z-score is 0.497.

**Q.** Which PBM binding z-score does the source give for CCTAGTTGGTCAGGAGGTCACACATCGGATATGA here?
**A.** Its PBM binding z-score is 3.76.

**Q.** How did the PBM binding z-score turn out when TCATATAGGTAAAGGGTGAAAGTCGGTGTGGTAA was run?
**A.** The PBM binding z-score was 1.17.

**Q.** For CCAGACGGGTGAGAAGGTAACTCAGCCTCGATTA, which PBM binding z-score is on record?
**A.** The PBM binding z-score was -0.516.

**Q.** Which PBM binding z-score does the source give for ACTGACAGGTGAGTGAAGGTAACTCAGCTGGACG here?
**A.** Its PBM binding z-score is -0.322.

**Q.** How did the PBM binding z-score turn out when ATCTCTAGGTATCAAGTTCAGTGAAAGAGAGGAC was run?
**A.** Its PBM binding z-score is 1.94.

**Q.** Which PBM binding z-score does the source give for GGAACGAGGGCATTCTAGTTGATAGCATGGCGAT here?
**A.** Its PBM binding z-score is 1.81.

**Q.** How did the PBM binding z-score turn out when TCTCGGAGGACACCAAGGTCAGAGCTTTCCAGAG was run?
**A.** Its PBM binding z-score is 3.36.

**Q.** How did the PBM binding z-score turn out when CCTACTGGGACAAGGTCATTGATCAGTCAAAGCA was run?
**A.** The PBM binding z-score was 3.48.

**Q.** Which PBM binding z-score does the source give for GCTATTAGTTGAAAGGGCAACCCAATGATTCTCG here?
**A.** Its PBM binding z-score is 0.662.

**Q.** With TCGAGTAGGTTAGGGGCATACAGAATGGCGTCGA as the sequence, how does the PBM binding z-score read?
**A.** The PBM binding z-score was 0.604.

**Q.** How did the PBM binding z-score turn out when AGAATGAGGTGATTAAGATCAGGGAATTGCGGTC was run?
**A.** The PBM binding z-score was 0.0675.

**Q.** With ATCGAAAGGTCGTGAGGTGAGTGTACAGAAAGGC as the sequence, how does the PBM binding z-score read?
**A.** Its PBM binding z-score is 3.63.

**Q.** With CCTACTGGGCCATTCATAGGTCATTGATCATATG as the sequence, how does the PBM binding z-score read?
**A.** Its PBM binding z-score is 1.24.

**Q.** Which PBM binding z-score does the source give for CGTCAAAGTTCAACTAAGGTAACGCAAAGCACGC here?
**A.** Its PBM binding z-score is 4.64.

**Q.** ATATGTAGGTTATCGGGTCTTTCAGTTTGCGCAT was tested. Which PBM binding z-score did it give?
**A.** Its PBM binding z-score is 3.12.

**Q.** Which PBM binding z-score does the source give for GCTTGTACATCAAGGTTAAGAAAGACTAAGCTAA here?
**A.** The PBM binding z-score was 0.208.

**Q.** ACTATTAGTTGAGACGAGGGCAAACGATAGGTTG was tested. Which PBM binding z-score did it give?
**A.** The PBM binding z-score was 0.775.

**Q.** For ATTTCTAGGTAAAGTTCAGTGAAAGATCGATAGA, which PBM binding z-score is on record?
**A.** The PBM binding z-score was 2.11.

**Q.** For ACTAGCAGGCCTAGTTTGGGTCACTCAAACAAAG, which PBM binding z-score is on record?
**A.** The PBM binding z-score was -0.0369.

**Q.** With TCTCGGAGGACACGAAGGACAGAGCTTTCCAGAG as the sequence, how does the PBM binding z-score read?
**A.** Its PBM binding z-score is -0.0596.

**Q.** Which PBM binding z-score does the source give for TCTAGTTGGTCACGGAGGTCACCCACGACGGGTA here?
**A.** Its PBM binding z-score is 5.63.

**Q.** For ATCGAAAGGTCGGCGAGGTGAGTATACACCGTTT, which PBM binding z-score is on record?
**A.** Its PBM binding z-score is 4.48.

**Q.** With TCGCGGAGGACACGAAGGTCAGAGCTTTCCAGAG as the sequence, how does the PBM binding z-score read?
**A.** Its PBM binding z-score is 2.1.

**Q.** With ATCTCTAGGTAAAGTTCAGAGAAAGATCGATAGA as the sequence, how does the PBM binding z-score read?
**A.** The PBM binding z-score was 1.41.

**Q.** Which PBM binding z-score does the source give for AGAATGAGGCTACCAAAGATCAGGGAAACGCTTG here?
**A.** The PBM binding z-score was -0.544.

**Q.** For AGAATGAGGTTTTACGTAGATCAGGGAAGAAAGT, which PBM binding z-score is on record?
**A.** The PBM binding z-score was -0.19.

**Q.** How did the PBM binding z-score turn out when CCGACTTGGGCAGAAAGGTTACCATACCATCCGG was run?
**A.** The PBM binding z-score was 0.0426.

**Q.** For GGAACGAGGGGAAAGTTGATAGCATCTGTCGACG, which PBM binding z-score is on record?
**A.** Its PBM binding z-score is -0.259.

**Q.** Which PBM binding z-score does the source give for AGAACGAGGGCAATGAGTGGATAGCACGGGTGGC here?
**A.** The PBM binding z-score was 1.49.

**Q.** With TCGTGTAGATCAACAGGAGGTTAAGAAAGATCGA as the sequence, how does the PBM binding z-score read?
**A.** The PBM binding z-score was 0.314.

**Q.** How did the PBM binding z-score turn out when CAAACTAGTTCACCGGAAGGTCAAAGTCCGCATG was run?
**A.** The PBM binding z-score was 5.4.
